Results published in PubChem BioAssay.

Assay: growth effects on S. cerevisiae YJM789 – YJM789 clinical isolate, OD600, 24 h, basal, primary screen (AID 1089);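 further: growth of clinical yeast isolate S. cerevisiae YJM 789 seeded 1000 cells per well; test concentration not given here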
Conditions: higher = more signal, called active from +8 up or from −8 down

z-score, inactive:
CO[C@H]1COC(=O)CC=C[C@H](C)[C@@H](OC)COC(=O)CC=C[C@@H]1C -0.49
CN(C)C(=O)[C@@]1(Cc2ccccc2N=[N+]=[N-])N=C(c2ccc(OCCCO)cc2)O[C@H]1c1ccccc1CN=[N+]=[N-] -1.92
O=C(CS)NCCCCCNC(=O)[C@H]1C[C@H]2C(=O)N3CCC[C@H]3C(=O)N2[C@H]1c1ccc(O)cc1 -0.0414
Cc1ccccc1C(O)C1C=CC2C(=O)N(c3ccccc3)C(=O)C2N1Nc1ccc(C#N)cc1 (stereo unspecified) 0.907
COC(=O)[C@@]1(Cc2ccccc2N=[N+]=[N-])N=C(c2ccc(OCCCO)cc2)O[C@H]1c1ccccc1CN=[N+]=[N-] 0.653
CCCCCCc1nc(C2CC2)c(C)c2c1[Si](C(C)C)(C(C)C)OC2 -2.2
C[N+](C)(C)CCCC[C@@H]1NC(=O)[C@H]2C[C@@H](C(=O)NCc3ccc(F)cc3)[C@@H](c3cccc(OCCO)c3)N2C1=O -1.69
CCCNC(=O)[C@@H]1c2ccccc2C(=O)N(Cc2cc(F)cc(C(F)(F)F)c2)[C@H]1c1ccc(CO)cc1 -1.15
C#CCCCON=C1C[C@@H](O)[C@@H](O)[C@@H]2[C@@H]3C(=O)N(Cc4ccc5c(c4)OCO5)C(=O)[C@@H]3CC[C@H]12 -0.216
Cc1ccc([C@@H]2CC=C(C(=O)O)[C@H](c3ccccc3)N2S(=O)(=O)c2ccc(C)cc2)cc1 -0.0782
C=CCNC(=O)[C@H]1[C@@H]2C(=O)O[C@@H](c3ccccc3)[C@@H](c3ccccc3)N2[C@@H](c2ccc(O)cc2)[C@]12C(=O)Nc1ccc(C#CCNC(N)=O)cc12 -0.396
